KB-V1 MDR tox – qHTS assay for MDR1-selective chemotherapeutics: Primary screen using the drug-selected MDR subline cells KB-V1 | KB-V1 MDR cells viability, CellTiter-Glo, 72 h | Potency, µM (highest dose often 46.1 µM), most hits filed as cytotoxic | 3.4% of 400,000 active; further: on the % scale 0 is the no-effect control and ±100 the full control effect; nearly all actives have a fitted effect of over 60% in size
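KB-V1, DMEM (no phenol red) + 10% FBS; cpd pin-transferred, titration series; 72 h, 37 degrees C; CellTiter-Glo, luminescence. Data normalized, curve-fit.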
SW480 rereplic – A quantitative high throughput screen for small molecules that induce DNA re-replication in SW480 colon adenocarcinoma cells | SW480 DNA re-replication, Hoechst DNA content imaging, 48 h | Potency, µM (highest dose often 46.1 µM), for the others: at the highest dose re-replication activation, actives largely listed as activators | 1.8% of 340,000 active | AID 624297, 2012; further: % of control where 0% means no effect; nearly all actives have a fitted effect of over 55% in size
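Treated cells incubate 48 hr (37 C, 5% CO2), are stained 40 min with Hoechst, and nuclear fluorescence is enumerated; a rise in nuclei with high DNA signal marks re-replication.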
HT1080 IDH1KD tx – qHTS for induction of synthetic lethality in tumor cells producing 2HG: qHTS for the HT-1080-IDH1KD cell line; 2% of 360,000 active; AID 686971, 2013; Potency, µM (doses to about 46.1 µM), inactives show top-dose activity, negative = toxicity, hits mostly cytotoxic; HT-1080 IDH1 knockdown viability, ATP luminescence, 48 h;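 further: 0% = DMSO wells and -100% = cell-free medium wells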
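Assay cells: HT-1080 with IDH1 knockdown, 750 per well, RPMI/5% FBS. Exposure: 48 h at 37 °C following 2 h pre-incubation. Read: CellTiter-Glo luminescence; fitted concentration-response, curve class assigned.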
HT1080-NT tox – qHTS for induction of synthetic lethality in tumor cells producing 2HG: qHTS for the HT-1080-NT fibrosarcoma cell line; HT-1080-NT fibrosarcoma viability, CellTiter-Glo ATP luminescence, 48 h; Potency, µM (highest dose often 46.1 µM), inactives show top-dose activity, negative = less viability, actives largely listed as cytotoxic; 1.6% of 360,000 active;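 further: NT is the 2HG producing partner of a matched IDH1 knockdown line; 0% = DMSO-treated cells and -100% = media-only wells without cells; nearly all actives have a fitted effect of over 55% in size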
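Toxicity toward the 2HG-producing NT line was scored as %Activity, normalised to DMSO and no-cell wells, from CellTiter-Glo luminescence after 48 hours' treatment.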
MCF10A rereplic – A quantitative high throughput screen for small molecules that induce DNA re-replication in MCF 10a normal breast cells; 2.9% of 350,000 active; Potency, µM (top dose mostly 46.1 µM), for inactives: at the top dose activity, positive = re-replication, most hits filed as activators; MCF 10A DNA re-replication, Hoechst nuclear intensity, 48 h; AID 624296, 2012; further: % of control where 0% means no effect; nearly all actives have a fitted effect of over 50% in size
KB-3-1 tox – qHTS assay for MDR1-selective chemotherapeutics: Primary screen using the parental adenocarcinoma cell KB-3-1 | Potency, µM (series often up to 46.1 µM), most hits filed as cytotoxic | KB-3-1 viability, CellTiter-Glo ATP luminescence, 72 h | 1.4% of 400,000 active; further: on the % scale 0 is the no-effect control and ±100 the full control effect; nearly all actives have a fitted effect of over 60% in size
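Using CellTiter-Glo luminescence, growth of non-resistant KB-3-1 adenocarcinoma cells is assessed 72 h after pin-tool compound addition at 37 °C. Normalized responses across the concentration series yield fitted curves.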
Starred values were filed as active, the others as inactive; i = inactive; ? = inconclusive; . = not tested or not shown; [ ] = remark or other dose. In the library only some 7.9% were active in any assay of this set; here they are far more common. The call rests on the fitted dose curve; in most records, active means well fitted curve in the direction sought with a large enough effect; inconclusive means small, poorly fitted or top-dose-only effect, or another doubt; inactive means no such curve, though single readings can be large; an effect the other way counts as inactive or inconclusive. Potency means the concentration at half of the fitted maximal effect.

SMILES	KB-V1 MDR tox	SW480 rereplic	HT1080 IDH1KD tx	HT1080-NT tox	MCF10A rereplic	KB-3-1 tox
Cc1cc(Br)ccc1OCCn1ccnc1	16µM*	2%	1%	-2%	9%	i
Cn1c(=O)c2c(nc(SCC(=O)c3cccs3)n2Cc2ccc(F)cc2)n(C)c1=O	?	2%	0%	5%	7%	i
O=C(/C=C/c1ccco1)NC(=S)Nc1ccc(O)c(-c2nc3ccccc3s2)c1	?	?	?	?	8.2µM*	5.8µM*
Nc1ncn(C(=O)c2ccco2)n1	i	-7%	14%	20%	1%	i
COC(=O)C1CCN(S(=O)(=O)c2c[nH]c(=O)[nH]c2=O)CC1	i	.	2%	1%	.	i
COc1ccccc1-c1nc2ccc(Cl)cc2c(=O)n1O	i	-3%	-11%	-7%	0%	i
O=C(NCCc1nc2ccccc2n1Cc1ccc(Cl)cc1)c1ccccc1	?	.	.	.	.	i
CCOC(=O)Nc1ccc2c(c1)C(=NO)c1ccccc1-2	8.2µM*	-1%	11%	2%	?	?
CCN(CC(=O)Nc1c(F)cccc1F)C(=O)CCN1C(=O)C2CCCCC2C1=O (stereo not given)	i	-123%	6%	15%	4%	i
CCCOc1ccccc1C1CC(=O)Nc2cc3c(cc21)OCCO3 (stereo not given)	2.6µM*	?	1.5µM*	1.3µM*	?	1.3µM*
CC(=O)C1=C(C)NC(SCC(=O)c2ccc(Cl)cc2)=C(C#N)C1CC(C)C (stereo not given)	21µM*	6%	6%	21%	?	i
CC(C)(C)c1ccc(-c2nc(NCc3cccnc3)c3ccccc3n2)cc1	?	9%	-17%	2%	13µM*	i
Cc1cc(C)c(C)c(OCCCCn2cnc3ccccc3c2=O)c1	23µM*	12%	?	6%	?	i
O=C(COc1cccc(C(F)(F)F)c1)NCC(c1cccs1)N1CCOCC1 (stereo not given)	i	-24%	0%	-7%	2%	i
Cc1ccc(-c2csc(NC(=O)CSc3nc4ccccc4c(=O)n3CCCN(C)C)n2)cc1	?	?	23µM*	?	?	?
CN(C)C(=O)c1cn(-c2ccccc2)nc1-c1cccc([N+](=O)[O-])c1	i	10%	9%	11%	-7%	i
NNc1nc(-c2ccccc2)cc(-c2ccccc2)n1	i	-36%	?	-20%	6%	?
COc1ccc(CCN2C(=O)NC(NC(=O)CCc3ccccc3)(C(F)(F)F)C2=O)cc1OC (stereo not given)	21µM*	2%	1%	6%	0%	i
Cc1c(C(=O)OCc2ccccc2)[nH]c2c1C(=O)CC(c1ccco1)C2 (stereo not given)	?	?	1.3µM*	?	?	0.58µM*
CC1CCC(C(=O)c2c(O)c3ccccc3oc2=O)CC1 (stereo not given)	3.7µM*	7%	-14%	-23%	9%	?
COc1ccc(C(O)(c2ccccc2OC)C(CN2CCOCC2)c2ccccc2)cc1 (stereo not given)	21µM*	2%	-14%	-4%	5%	?
CCCC(c1nnnn1CS(=O)(=O)c1ccc(C)cc1)N1CCN(c2ccccc2)CC1 (stereo not given)	?	16%	-9%	0%	-4%	i
CCCCCCc1cc2cc(-c3nnc(-c4ccccc4OC)o3)c(=O)oc2cc1O	16µM*	1.2µM*	?	?	6%	?
CCOc1ccc2oc(C(=O)NCC3CCCO3)c(C)c2c1 (stereo not given)	i	2%	11%	4%	-4%	i
COC(=O)c1ccc(C2C(C#N)=C(N)Oc3cc(N)ccc32)cc1 (stereo not given)	i	-3%	-10%	-18%	-3%	i
SMILES	KB-V1 MDR tox	SW480 rereplic	HT1080 IDH1KD tx	HT1080-NT tox	MCF10A rereplic	KB-3-1 tox
COc1ccc(C2Nc3ccccc3C(=O)N2NC(C)=O)cc1OC (stereo not given)	i	-33%	6%	4%	?	i
O=C(CSc1nc2ccccc2c(=O)n1-c1ccccc1)N/N=C/C=C/c1ccccc1[N+](=O)[O-]	i	14%	-12%	-10%	4.6µM*	i
CCOC(=O)Cc1csc(Nc2ccc(Cl)cc2)n1	i	6%	6%	-4%	-2%	i
Oc1c(Cl)cc(Cl)cc1/C=N/c1nccs1	i	-1%	-15%	-11%	15µM*	i
COc1cc(/C=C2/C(=N)N3C=CSC3=NC2=O)ccc1OCCCOc1ccccc1C	i	3%	?	-11%	-3%	i
O=c1c(Cl)c(NCc2ccco2)cnn1C12CC3CC(CC(C3)C1)C2	i	-6%	1%	4%	?	i
CC(CC(=O)Nc1ccc(C(N)=O)cc1)c1ccccc1 (stereo not given)	i	1%	-3%	0%	-2%	i
O=C(CSC1=NCCS1)NC1CCCCC1	i	0%	15%	13%	-3%	i
Cc1ccc(-c2nc(-c3ccccn3)no2)cc1	6.5µM*	-3%	6.5µM*	5.2µM*	2%	9.2µM*
O=C(C[n+]1ccc(Cc2ccccc2)cc1)Nc1ccc([N+](=O)[O-])cc1Cl	i	11%	1%	-4%	?	i
O=C(c1cccc(Oc2c(Cl)cccc2[N+](=O)[O-])c1)N1CCCCC1	i	5%	-13%	-3%	0%	i
COc1ccc(NC(=O)NCCCCc2ccccc2)cc1	i	0%	6%	2%	-57%	i

Source: PubChem BioAssay
